Test system: Vero E6 infected with SARS-CoV-2
Experiment: inhibition of SARS-CoV-2 cytopathic effect; higher = more antiviral protection, active = above 15
Details: 48 h

Measured: inhibition of SARS-CoV-2 cytopathic effect

CCOc1ccc(-c2ccc(Cn3c(CC(C)(C)C(=O)O)c(SC(C)(C)C)c4cc(OCc5ccc(C)cn5)ccc43)cc2)cn1
inactive: 1 nM 1.07% | 8.33 nM 0.1% | 100 nM -0.84% | 833.33 nM -0.16% | 10000 nM -0.78%

COc1ccc2cc(CCC(C)=O)ccc2c1 [nabumetone]
inactive: 1 nM 0.72% | 8.33 nM 0.69% | 100 nM -4.19% | 833.33 nM -1.8% | 10000 nM -0.03%

COc1ccccc1Oc1c(NS(=O)(=O)c2ccc(C)cn2)nc(-c2ccncc2)nc1OC
inactive: 1 nM 1.47% | 8.33 nM 2.09% | 100 nM 1.19% | 833.33 nM 2.9% | 10000 nM -4.64%

CC[C@H]1OC(=O)[C@H](C)[C@@H](O[C@H]2C[C@@](C)(OC)[C@@H](O)[C@H](C)O2)[C@H](C)[C@@H](O[C@@H]2O[C@H](C)C[C@H](N(C)C)[C@H]2O)[C@](C)(OC)C[C@@H](C)C(=O)[C@H](C)[C@@H](O)[C@]1(C)O [clarithromycin]
inactive: 1 nM -4.37% | 8.33 nM -0.55% | 100 nM 2.36% | 833.33 nM 1.42% | 10000 nM -3%

CC(=O)[C@H]1CC[C@H]2[C@@H]3CC[C@H]4C[C@H](O)CC[C@]4(C)[C@H]3C(=O)C[C@]12C [alfaxalone]
inactive: 1 nM -1.46% | 8.33 nM 0.56% | 100 nM -1.95% | 833.33 nM -1.55% | 10000 nM -4.57%

CCC(=O)O[C@]1(C(=O)CCl)[C@@H](C)C[C@H]2[C@@H]3C[C@H](F)C4=CC(=O)C=C[C@]4(C)[C@@]3(F)[C@@H](O)C[C@@]21C [halobetasol-propionate]
inactive: 1 nM -3.17% | 8.33 nM -1.89% | 100 nM -2.65% | 833.33 nM 1.32% | 10000 nM 4.68%

C[C@@H]1Cc2c([nH]c3ccccc23)[C@@H](c2c(F)cc(/C=C/C(=O)O)cc2F)N1CC(C)(C)F
inactive: 1 nM 0.69% | 8.33 nM 1.08% | 100 nM -2.47% | 833.33 nM -1.93% | 10000 nM -3.78%

CC1(C)CCC2=C(O1)c1ccccc1C(=O)C2=O [beta-lapachone]
inactive: 1 nM -0.31% | 8.33 nM 0.37% | 100 nM -2.74% | 833.33 nM -1.46% | 10000 nM 10.9%

CCC(C)(CN(C)C)OC(=O)c1ccccc1 (stereo not given) [amyleine]
inactive: 1 nM -1.14% | 8.33 nM 0.02% | 100 nM -0.24% | 833.33 nM -8.42% | 10000 nM -0.23%

Cc1nn(C)c2c1C(c1ccc(C(F)(F)F)cc1)C(C#N)=C(N)O2 (stereo not given)
inactive: 1 nM -1.05% | 8.33 nM -1.78% | 100 nM -1.6% | 833.33 nM -1.63% | 10000 nM 2.56%

CC(COc1ccccc1)NC(C)C(O)c1ccc(O)cc1 (stereo not given) [isoxsuprine]
inactive: 1 nM 0.69% | 8.33 nM 2% | 100 nM -0.95% | 833.33 nM 1.95% | 10000 nM -1.14%

CC(=O)NO [acetohydroxamic-acid]
inactive: 1 nM 4.31% | 8.33 nM 3.09% | 100 nM -3.04% | 833.33 nM 2.55% | 10000 nM 3.32%

COc1ccc(/C=C/C(=O)O)cc1 [trans-4-methoxycinnamic-acid]
inactive: 1 nM 1.02% | 8.33 nM -0.31% | 100 nM -1.64% | 833.33 nM -0.87% | 10000 nM -1.56%

CC(=O)Oc1ccccc1C(=O)Oc1cccc(CO[N+](=O)[O-])c1
inactive: 1 nM -1.24% | 8.33 nM -0.2% | 100 nM -0.7% | 833.33 nM 0.32% | 10000 nM 3.31%

C=Cc1cc(O)cc2nc(-c3ccc(O)c(F)c3)oc12 [prinaberel]
inactive: 1 nM 0.2% | 8.33 nM 0.74% | 100 nM 1.61% | 833.33 nM 0.55% | 10000 nM 0.56%

Oc1ccc2c3c1O[C@H]1[C@@H](O)CC[C@@]4(O)[C@@H](C2)N(CC2CCC2)CC[C@]314 [nalbuphine]
inactive: 1 nM 2.57% | 8.33 nM 0.43% | 100 nM 0.27% | 833.33 nM 0.68% | 10000 nM 0.06%

COc1cc2nc(N3CCN(C(=O)COc4c(OC)cccc4C(C)C)CC3)nc(N)c2cc1OC
inactive: 1 nM 0.49% | 8.33 nM 0.12% | 100 nM 3.19% | 833.33 nM 3.59% | 10000 nM 1.29%

Reference: the supplement of paper PMC13380429
